Reference: PubChem BioAssay (NCATS)
Records with an inconclusive call do not appear. A call without a number means that no potency is given here. Activity calls are given as the source filed them. Calls follow the shape of the dose curve; as a rule, active = well fitted curve in the direction sought with a large enough effect; inconclusive = small, poorly fitted or top-dose-only effect, or another doubt; inactive = no such curve, though single readings can be large; an effect the other way counts as inactive or inconclusive.

What was measured:
[1] = target: Arylsulfatase A (Homo sapiens) (UniProt P15289); experiment: qHTS screen for enhancers of Arylsulfatase A (ASA1): LOPAC Validation Assay (AID 720538)
Summary of the method: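 SV40-transformed fibroblasts from an MLD patient (ASA-I179S) were treated with compound for 48 h at 37 C. They were then lysed with 0.5 mM pNCS substrate (final) for 14 h at room temperature and stopped with NaOH; signal read by fluorescence (Ex 525/Em 598 nm), with increase denoting enhanced activity.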

[2] = qHTS for compounds that reverse cellular toxicity of Amyloid beta (A-beta) peptide in yeast: LOPAC Validation Assay (AID 720559); conditions: Potency: rescue of growth toxicity
Summary of the method: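 Yeast expressing toxic A-beta grown with pinned compounds at 30 C for 48 hr. Growth measured as absorbance at 600 nm; data normalized to DMSO and to an equimolar FeCl3/clioquinol mixture as positive control.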

[3] = qHTS for Activators of Parkin Expression: LOPAC Validation Assay (NLuc Reporter) (AID 720572)
Summary of the method: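 Cells harboring the Parkin-promoter coincidence reporter were treated for 24 h at seven concentrations. NLuc output was measured sequentially after the FLuc channel and scaled between DMSO and positive control values.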

[4] = qHTS for Activators of Parkin Expression: LOPAC Validation Assay (FLuc Reporter) (AID 720573; also: potency is read from the fitted curve at half-maximal effect)
Summary of the method: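 Neuronal cell line stably expressing FLuc/NLuc coincidence reporter under the Parkin promoter, 1,500 cells/well, dosed 24 h after seeding in 7-point series for 24 h at 37 C. FLuc luminescence read; normalized to DMSO and positive control (100%).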

Chain of Arylsulfatase A (Homo sapiens) (P15289 whole entry, looked up): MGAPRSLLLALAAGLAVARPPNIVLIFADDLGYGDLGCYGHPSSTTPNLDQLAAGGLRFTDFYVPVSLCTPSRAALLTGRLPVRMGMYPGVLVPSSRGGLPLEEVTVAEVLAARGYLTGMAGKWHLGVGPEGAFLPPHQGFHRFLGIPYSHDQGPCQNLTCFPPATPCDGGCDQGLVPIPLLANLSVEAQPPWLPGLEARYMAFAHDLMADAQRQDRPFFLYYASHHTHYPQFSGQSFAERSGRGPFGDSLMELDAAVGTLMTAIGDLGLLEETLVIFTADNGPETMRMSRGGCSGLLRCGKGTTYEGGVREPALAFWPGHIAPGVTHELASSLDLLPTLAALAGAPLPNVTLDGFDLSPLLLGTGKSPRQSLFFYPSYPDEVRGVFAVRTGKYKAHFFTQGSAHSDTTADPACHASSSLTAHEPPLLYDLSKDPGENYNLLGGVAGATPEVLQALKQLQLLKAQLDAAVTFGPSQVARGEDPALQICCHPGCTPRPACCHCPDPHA

In the case of `CCN1/C(=C/C(C)=O)Sc2ccc(OC)cc21`, the Potency [1] was “inactive”, the Potency [2] was “inactive” and the Potency [3] was “inactive”. The Potency [4] was “inactive”.
For `O=Nc1ccc2oc(=O)ccc2c1`, the Potency [1] was “inactive”, the Potency [2] was “inactive” and the Potency [3] was “inactive”. The Potency [4] was “inactive”.
With `Cc1cc(NC(=O)Nc2ccc3c(ccn3C)c2)sn1` the Potency [1] was “inactive”, the Potency [2] was “inactive” and the Potency [3] was “inactive”. The Potency [4] was 5.8 µM (active).
In the case of `CCCN(CC1CC1)c1nc(C)nc(Nc2c(Cl)cc(Cl)cc2Cl)c1Cl`, the Potency [1] was “inactive”, the Potency [2] was “inactive” and the Potency [3] was “inactive”. The Potency [4] was “inactive”.
In the case of `CN1C2CCC1CC(OC(=O)C(O)c1ccccc1)C2` (configuration not stated), the Potency [1] was “inactive”, the Potency [2] was “inactive” and the Potency [3] was “inactive”. For the same molecule, the Potency [4] was “inactive”.
For `CN(C)C(N)=NCCC[C@H](N)C(=O)O`, the Potency [1] was “inactive”, the Potency [2] was “inactive” and the Potency [3] was “inactive”. For the same molecule, the Potency [4] was “inactive”.
With `CC(N)C(=O)OC(C)(C)Cc1ccc(Cl)cc1` (configuration not stated) the Potency [1] was “inactive”, the Potency [2] was “inactive” and the Potency [3] was “inactive”. For the same molecule, the Potency [4] was “inactive”.
In the case of `CC12C(=O)OC(=O)C1(C)C1CCC2O1` (configuration not stated), the Potency [1] was “inactive”, the Potency [2] was “inactive” and the Potency [3] was “inactive”. For the same molecule, the Potency [4] was “inactive”.
